Screening data as filed in PubChem BioAssay.
Compounds with a hit are over-represented: about 32% of the library has one in this group of screens.
PostGolgi ctrl: growth of the yeast control strain, post-Golgi counter-screen | 98,000 tested, 5% active | efflux-deficient yeast background strain, growth absorbance A615, 16 h | inhibition, % at 10 µM | AID 738
CYP2C19 activ: activators of human cytochrome P450 2C19. activation factor at 5 µM. 96,000 tested, under 10 active. P33261. recombinant CYP2C19, luciferin-H EGE luminescence; active compounds read high; 0 = fully inhibited enzyme, 1 = untreated enzyme;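 active means activation factor of at least 2 at 5 µM in the primary screen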;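 further: 0 = wells with 2.5 mM tranylcypromine and 1 = vehicle-only wells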
Target sequence (P33261 whole entry, looked up): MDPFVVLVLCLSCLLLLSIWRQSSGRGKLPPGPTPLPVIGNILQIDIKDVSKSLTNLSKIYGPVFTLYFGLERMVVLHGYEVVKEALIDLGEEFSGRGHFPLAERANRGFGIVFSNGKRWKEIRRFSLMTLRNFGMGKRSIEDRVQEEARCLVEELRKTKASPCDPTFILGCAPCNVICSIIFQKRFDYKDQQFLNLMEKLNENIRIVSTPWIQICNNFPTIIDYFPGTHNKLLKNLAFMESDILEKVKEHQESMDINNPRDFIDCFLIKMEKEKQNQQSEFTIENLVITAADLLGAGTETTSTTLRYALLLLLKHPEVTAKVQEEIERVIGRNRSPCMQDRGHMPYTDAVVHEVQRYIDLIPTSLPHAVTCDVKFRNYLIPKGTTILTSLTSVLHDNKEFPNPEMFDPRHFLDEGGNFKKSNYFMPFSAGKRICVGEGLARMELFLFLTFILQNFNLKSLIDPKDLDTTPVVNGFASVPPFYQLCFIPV
CYP2C19 inh: human CYP2C19 inhibition. P33261. CYP2C19 Supersomes, luciferin-H EGE luminescence, 30 min. inhibition, % at 5 µM. 96,000 tested, 21% active. AID 778;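 active means CYP2C19 inhibition above a set limit at 5 µM in the primary screen, cut at about 50% in these data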;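 further: plate controls were negative control wells for no effect and 2.5 mM tranylcypromine positive control for full effect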
CYP2C9 activ: increases human cytochrome P450 2C9 activity; P11712; activation factor at 5 µM; recombinant CYP2C9, luciferin-H conversion, luminescence; active compounds read high; factor 1 = untreated enzyme, 0 = blocked; AID 1024; 96,000 tested, 1.4% active;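 active means activation factor of 2 or more for CYP2C9 at a 5 µM dose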;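 further: 0 = sulfaphenazole-blocked wells and 1 = vehicle-only wells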
CYP2C9 inhib: inhibitors of human CYP2C9 | P11712 | CYP2C9 Supersomes, luciferin-H conversion, luminescence | inhibition, % at 5 µM | 96,000 tested, 20% active | AID 777;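 active means blocking of liver enzyme CYP2C9 beyond about 50% at 5 µM, limit read from the data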
PostGolgi yeast: growth inhibition of a yeast mutant, post-Golgi transport screen. post-Golgi transport phenotypic cell assay. inhibition, % at 10 µM. 98,000 tested, 0.9% active;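 further: yeast cells grown in 1536-well plates; yeast grown about 18 h at 30C before absorbance read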
* hit, by the source's call; . = no result shown. Unless noted, no stated cut-off is given here; in the data, active means inhibition above about 30%; inactive means the rest.

SMILES	PostGolgi ctrl	CYP2C19 activ	CYP2C19 inh	CYP2C9 activ	CYP2C9 inhib	PostGolgi yeast
CCOCCCNC(=O)c1ccc(CS(=O)(=O)Cc2cccc(C)c2)o1	33*	0.8	23	0.9	7	-11
COc1ccc(CCNC(=O)c2c(C)noc2C)cc1	3	0.9	14	0.9	12	9
Nc1cc2c(cc1C(=O)c1ccccc1)OCCO2	9	0.5	51*	0.7	29	-3
CC(=O)C(Cc1cnc(Cl)s1)(Cc1cnc(Cl)s1)C(C)=O	17	0.3	69*	0.9	11	-1
Nc1nc(-c2ccc3c(c2)CCCC3)cs1	7	0.9	15	0.9	7	-7
c1ccc(Nc2ncnc3sc4c(c23)CCC4)cc1	6	0.2	76*	0.8	23	-2
CC(=O)Oc1cccc(N2C(=O)C3C4C=CC(C4)C3C2=O)c1 (centres undefined)	13	0.9	12	0.9	8	19
CCOC(=O)c1ccc(NC(=O)CN2C(=O)C(=O)N(CC(C)C)C2=O)cc1	1	0.9	7	1	-4	22
CCc1c(C)c2ccc(OCC(=O)OC)cc2oc1=O	28	0.4	59*	0.8	17	0
Oc1c(C(c2ccccc2)N2CCN(Cc3ccccc3)CC2)sc2ncnn12 (centres undefined)	-8	0.2	78*	0.3	67*	5
CN1C=CC=C/C1=C1\SC(=S)N(C2CCCCC2)C1=O	6	0.4	58*	0.7	26	4
CC1(C)Oc2ccc(NC(=O)C3COc4ccccc4O3)cc2O1 (centres undefined)	18	0.1	93*	0.2	76*	-6
COCCNC(=O)c1onc(CSc2ccccc2C)c1C(=O)O	2	0.7	26	0.8	16	-11
CCOC(=O)c1cnc(-n2nc(C)cc2C)nc1Nc1ccc(OC)cc1	21	1	0	1	0	5
O=C(C[n+]1ccc(C(=O)N/N=C/c2ccc(Br)cc2)cc1)c1ccccc1	19	0.3	74*	0.7	34	5
O=C1CC(c2ccc3c(c2)OCO3)c2cc3c(cc2N1)OCCO3 (centres undefined)	9	0.2	78*	0.1	91*	8
O=C(OCCn1cncn1)c1cc2ccccc2oc1=O	4	0.8	16	0.9	12	2
CCC(=O)Nc1ccccc1C(=O)OCC(=O)Nc1ccc(S(N)(=O)=O)cc1	10	1	-5	0.7	33	-3
CCc1nccn1S(=O)(=O)c1ccc(Br)cc1Br	2	0.1	92*	0.4	59*	-2
O=C(c1cn(-c2ccccc2)nc1-c1ccc(F)cc1)N1CCOCC1	14	0.8	16	0.7	32	-3
Cc1ccc2c(c1)NC(=O)C(N1CCOCC1)(C(F)(F)F)O2 (centres undefined)	1	0.4	55*	0.7	34	-20
CC1=C(C#N)C(NC(=O)C2CC2)(C(F)(F)F)C(=O)N1 (centres undefined)	-2	1.2	-16	1.2	-16	-1
COc1ccc(-n2nnc3c(SCC(=O)OCc4ccccc4)ncnc32)cc1	2	1	-4	1	1	1
CCC(=O)N(CCC(Cc1ccccc1)c1ccc2c(c1)OCO2)Cc1ccccc1F (centres undefined)	21	0	96*	0	96*	-1
N#Cc1c(N)n(CCc2ccc(F)cc2)c2nc3ccccc3nc12	5	0	99*	0.2	80*	-2
SMILES	PostGolgi ctrl	CYP2C19 activ	CYP2C19 inh	CYP2C9 activ	CYP2C9 inhib	PostGolgi yeast
CCOC(=O)c1c(C)n(C)c2ccc(OCC(O)CN3C(=O)c4ccccc4S3(=O)=O)cc12 (centres undefined)	6	0.6	43	0.3	73*	-2
COc1ccc(N2C(=O)CSC23C(=O)Nc2ccccc23)cc1OC (centres undefined)	8	0.8	25	0.8	21	3
COc1ccc(Cc2nnc(SCC(=O)N3CCN(c4ccccc4)CC3)o2)cc1	36*	1	-3	1	5	4
Nc1c(C(=O)NCc2ccco2)sc2nc(N3CCOCC3)c3c(c12)CCCC3	33*	1.1	-7	0.4	56*	-1
Cc1cccnc1Nc1nc(-c2ccc(O)cc2O)cs1	59*	0.8	18	0.7	26	-1
Cc1cc(C)cc(NC(=O)CCN2CC(C)OC(C)C2)c1 (centres undefined)	15	0.7	33	1	-4	4
CC1(C)Cc2c(ccc3ccccc23)/C(=C/C(=O)N2CCCCC2)N1	8	0.8	24	0.7	27	6
CCn1c(SCC(=O)NCc2cccs2)nnc1-c1ccncc1	15	0.6	44	0.8	18	6
CC(=O)c1c(C)[nH]c(C(=O)Nc2cc(C)cc(C)c2)c1C	14	0.4	58*	0.2	84*	-4
O=C(CCCN1C(=O)C2CCCCN2C1=O)N1CCN(c2ccc([N+](=O)[O-])cc2)CC1 (centres undefined)	25	1	-2	1	0	-3
CCC1CCCCN1C(=O)COC(=O)c1cc2ccccc2cc1O (centres undefined)	5	0.5	53*	1.2	-22	-3
CS(=O)(=O)N(CCc1ccccc1)CC(=O)NCc1ccncc1	11	0	100*	0	99*	-4
COc1ccccc1CCNC(=O)c1cnn2c(C(F)F)cc(C)nc12	26	0.2	77*	1.6	-60	-1
CCn1c(SCC(=O)NCc2ccc3c(c2)OCO3)nnc1-c1cccs1	-10	1	4	0.2	77*	1
Cc1[nH]c2ccccc2c(=O)c1CN(C)Cc1ccccc1	6	1	0	0.9	12	-1
CC(C)Cn1c(Br)nc2c1c(=O)n(CCC#N)c(=O)n2C	4	1	1	1.1	-8	6
O=c1c2ccccc2c(/C=N/c2ncn[nH]2)c(O)n1Cc1ccccc1	30*	1	-3	0.9	11	3
O=C(Cn1nnc2c(cnn2-c2ccc(F)cc2)c1=O)c1ccccc1F	14	1.2	-22	1.3	-28	2
Cc1nc2c3c(-c4ccccc4)c(-c4ccccc4)oc3ncn2n1	.	1	1	0.9	11	.
COc1ccc(CCNC(=O)c2ccc(N3CCCC3=O)cc2)cc1	5	0.9	7	0.8	17	3
COc1ccc(C2NC(=O)c3n[nH]c(C)c32)c(OC)c1 (centres undefined)	12	0.8	24	1.3	-28	-20
CCS(=O)(=O)NCCCCc1ccccc1	4	0.4	60*	0.8	19	2
COc1cccc(-c2noc(CCC(=O)NC3CCCCC3)n2)c1	8	0.9	8	1.5	-54	29
